Here are results for 27 compounds from the supplement of paper PMC3342239.

Where a name gives a salt, the structure may show the parent alone.

For the first experiment, the system named is Saccharomyces cerevisiae. The experiment in a line: fraction of cells in G1 phase (DNA content, flow cytometry); higher = more cells with unreplicated DNA (G1 delay). Conditions: temperature: 30 C; YPD; BY4741 PDR5+ SNQ2+; drug added to: actively dividing cells; 4.33 h. Here is the method:
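S. cerevisiae cultures in YPD at 30°C were treated with each drug of the Enzo FDA-approved library at 20 µg/ml (final µM given per drug). Cells were fixed after 6–7 h (S1) or 6 h (S2), or after 4.33 h for BY4741 (S3), then stained with SYTOX Green. %G1 is the Dean-Jett-Fox G1 peak area divided by the G1+G2/M peak areas, written as a fraction and averaged over at least two independent experiments. DMSO reference: mean ~0.49; >0.60 is called High G1 and <0.3876 Low G1. Scale: lower means mitotic delay.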
Background: A flow cytometer gives signals particle by particle.
`CC(CN1c2ccccc2Sc2ccccc21)N(C)C` (stereo not given) [Promethazine HCl] (70.317 µM): the “fraction of cells in G1 phase” value came out at 0.437. With `OC(Cn1cncn1)(Cn1cncn1)c1ccc(F)cc1F` [Fluconazole] (65.3004 µM), the “fraction of cells in G1 phase” value is 0.441.

For `COC(=O)[C@H](c1ccccc1Cl)N1CCc2sccc2C1` [Clopidogrel sulfate] (62.1449 µM), the “fraction of cells in G1 phase” value amounted to 0.459. On the same count and under the same terms, with `CC(C)COCC(CN(Cc1ccccc1)c1ccccc1)N1CCCC1` (stereo not given) [Bepridil] (48.4262 µM) the figure was 0.391; with `Fc1ccc(C(c2ccc(F)cc2)N2CCN(C/C=C/c3ccccc3)CC2)cc1` [Flunarizine-2HCl] (41.8936 µM), 0.442. `Cc1ccc(C)c(OCCCC(C)(C)C(=O)O)c1` [Gemfibrozil] (79.8911 µM): the “fraction of cells in G1 phase” value turned out to be 0.51.

The same experiment, now with this note: temperature: 30 C; YPD; JTY2953 pdr5 snq2 (sensitized); drug added to: actively dividing cells; 6 h.
Consider `OC(Cn1cncn1)(Cn1cncn1)c1ccc(F)cc1F` [Fluconazole] (65.3004 µM), for which the “fraction of cells in G1 phase” value turned out to be 0.711.

For `COC(=O)[C@H](c1ccccc1Cl)N1CCc2sccc2C1` [Clopidogrel sulfate] (62.1449 µM), the “fraction of cells in G1 phase” value is 0.719. Still for that read-out and setting: then `CC(C)COCC(CN(Cc1ccccc1)c1ccccc1)N1CCCC1` (stereo not given) [Bepridil] (48.4262 µM), with 0.637; and `CCCCc1oc2ccccc2c1C(=O)c1cc(I)c(OCCN(CC)CC)c(I)c1` [Amiodarone] (30.9922 µM), with 0.388.

As to `OCCN1CCN(CCCN2c3ccccc3Sc3ccc(C(F)(F)F)cc32)CC1` [Fluphenazine 2HCl] (45.711 µM), the “fraction of cells in G1 phase” value was determined as 0.327. Still for that read-out and setting: then `Fc1ccc(C(c2ccc(F)cc2)N2CCN(C/C=C/c3ccccc3)CC2)cc1` [Flunarizine-2HCl] (41.8936 µM), with 0.761; and `Cc1ccc(C)c(OCCCC(C)(C)C(=O)O)c1` [Gemfibrozil] (79.8911 µM), with 0.667.

Still in this experiment, the particulars now being: temperature: 30 C; YPD; JTY2953 pdr5 snq2 (sensitized); drug added to: cultures diluted from stationary phase; 6-7 h.
Take `CC(N/C(=N\C#N)Nc1ccncc1)C(C)(C)C` (stereo not given) [Pinacidil] (81.5229 µM): the “fraction of cells in G1 phase” value worked out at 0.51. The same measure, in the same setting: with `CCN1CCCC1CNC(=O)c1cc(S(=O)(=O)CC)c(N)cc1OC` (stereo not given) [Amisulpride] (54.1272 µM) the figure was 0.471; with `CC(CN1c2ccccc2Sc2ccccc21)N(C)C` (stereo not given) [Promethazine HCl] (70.317 µM), 0.204; with `OC(Cn1cncn1)(Cn1cncn1)c1ccc(F)cc1F` [Fluconazole] (65.3004 µM), 0.611. Turning to `CC1=C(CC(=O)O)c2cc(F)ccc2/C1=C\c1ccc([S+](C)[O-])cc1` (stereo not given) [Sulindac] (56.1137 µM), the “fraction of cells in G1 phase” value stood at 0.521. Still for that read-out and setting: with `COC(=O)[C@H](c1ccccc1Cl)N1CCc2sccc2C1` [Clopidogrel sulfate] (62.1449 µM) the figure was 0.642. In the case of `COC(=O)Nc1nc2cc(Sc3ccccc3)ccc2[nH]1` [Fenbendazole] (66.8106 µM), the “fraction of cells in G1 phase” value came out at 0.421. As for `CC(=O)Nc1ccc(OCC(O)CNC(C)C)cc1` (stereo not given) [Practolol] (75.0911 µM), the “fraction of cells in G1 phase” value was found to be 0.506. Still for that read-out and setting: with `CNCCC(Oc1ccccc1OC)c1ccccc1` (stereo not given) [Nisoxetine HCl] (73.7022 µM) the figure was 0.511.

Turning to `CC1(C)O[C@@H]2C[C@H]3[C@@H]4C[C@H](F)C5=CC(=O)C=C[C@]5(C)[C@@]4(F)[C@@H](O)C[C@]3(C)[C@]2(C(=O)CO)O1` [Fluocinolone acetonide] (44.1989 µM), the “fraction of cells in G1 phase” value was determined as 0.48. Turning to `CC(C)COCC(CN(Cc1ccccc1)c1ccccc1)N1CCCC1` (stereo not given) [Bepridil] (48.4262 µM), the “fraction of cells in G1 phase” value is 0.601. Still for that read-out and setting: with `COc1ccc2[nH]c([S@@+]([O-])Cc3ncc(C)c(OC)c3C)nc2c1` [Esomeprazole potassium] (57.9 µM) the figure was 0.522; with `COCCOC(=O)C1=C(C)NC(C)=C(C(=O)OC/C=C/c2ccccc2)C1c1cccc([N+](=O)[O-])c1` (stereo not given) [Cilnidipine] (40.6064 µM), 0.494.

In the case of `CC(=O)Oc1ccc(C(c2ccc(OC(C)=O)cc2)c2ccccn2)cc1` [Bisacodyl] (55.3402 µM), the “fraction of cells in G1 phase” value came out at 0.499. As for `COC(=O)[C@@H]1[C@H]2C[C@H]3c4[nH]c5ccccc5c4CCN3C[C@@H]2CC[C@@H]1O` [Yohimbine HCl] (51.164 µM), the “fraction of cells in G1 phase” value came out at 0.524. Turning to `CCCCc1oc2ccccc2c1C(=O)c1cc(I)c(OCCN(CC)CC)c(I)c1` [Amiodarone] (30.9922 µM), the “fraction of cells in G1 phase” value turned out to be 0.868. `CC(C)Nc1cccnc1N1CCN(C(=O)c2cc3cc(NS(C)(=O)=O)ccc3[nH]2)CC1` [Delavirdine mesylate] (43.8048 µM): the “fraction of cells in G1 phase” value amounted to 0.487. Take `OCCN1CCN(CCCN2c3ccccc3Sc3ccc(C(F)(F)F)cc32)CC1` [Fluphenazine 2HCl] (45.711 µM): the “fraction of cells in G1 phase” value is 0.862. Regarding `CC(C)C(=O)Nc1ccc([N+](=O)[O-])c(C(F)(F)F)c1` [Flutamide] (72.4068 µM), the “fraction of cells in G1 phase” value came out at 0.526.

In the case of `Fc1ccc(C(c2ccc(F)cc2)N2CCN(C/C=C/c3ccccc3)CC2)cc1` [Flunarizine-2HCl] (41.8936 µM), the “fraction of cells in G1 phase” value amounted to 0.605. The same measure, in the same setting: with `Cc1ccc(C)c(OCCCC(C)(C)C(=O)O)c1` [Gemfibrozil] (79.8911 µM) the figure was 0.611; with `CCCc1nc2c(C)cc(-c3nc4ccccc4n3C)cc2n1Cc1ccc(-c2ccccc2C(=O)O)cc1` [Telmisartan] (38.8627 µM), 0.543.

In the case of `CC(=O)Nc1ccc(CC(=O)O)cc1` [Actarit] (103.52 µM), the “fraction of cells in G1 phase” value amounted to 0.521. With `Cc1oncc1C(=O)Nc1ccc(C(F)(F)F)cc1` [Leflunomide] (74.0157 µM), the “fraction of cells in G1 phase” value amounted to 0.555. Still for that read-out and setting: with `O=C(CCNNC(=O)c1ccncc1)NCc1ccccc1` [Nialamide] (67.0359 µM) the figure was 0.512; with `CC(=O)CCCCn1c(=O)c2c(ncn2C)n(C)c1=O` [Pentoxifylline] (71.8614 µM), 0.487; with `Cc1cccc(Nc2ccccc2C(=O)O)c1C` [Mefenamic acid] (82.887 µM), 0.464.
